Measured values from the supplement of paper PMC12808144.

Tests used:
Mel-DCC-11 = test: cell viability relative to DMSO control (fraction of DMSO control); higher = less cytotoxic, active = 0.5 or less; details: 1 µM; 120 h
Outline: (§1)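 Three cell types were screened against 315 approved anti-cancer drugs from TargetMol, acoustically pre-spotted in 384-well plates at 1 µM in duplicate over 120 h: NHEM-hTERT immortalized melanocytes (2500/well), patient-derived Mel-DCC-11 and its resistant subline Mel-DCC-11-R (both 1500/well), all in 40 µl per well. The subline was tested alone and with 8 µM of its selecting drug. Viability, measured by luminescence, was normalised to vehicle controls and averaged across duplicates, with ATPlite 1step as the readout.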

NHEM-hTERT = test: as above; details: 1 µM; 120 h
Outline: as §1

Mel-DCC-11-R = test: cell viability relative to DMSO control (fraction of DMSO control); higher = less cytotoxic, active = 0.8 or less; details: 1 µM, 120 h
Outline: as §1

Measured: cell viability

Cc1coc2c1C(=O)C(=O)c1c-2ccc2c(C)cccc12 [Tanshinone I]
inactive: Mel-DCC-11 0.753 | NHEM-hTERT 0.983 | Mel-DCC-11-R; vemurafenib co-treatment 0 µM 1.03 | Mel-DCC-11-R; vemurafenib co-treatment 8 µM 0.825

CNC(=O)c1c(C)oc2cc(Oc3ncnc4cc(OC)c(OC)cc34)ccc12 [Fruquintinib]
inactive: Mel-DCC-11 1.34 | NHEM-hTERT 0.982 | Mel-DCC-11-R; vemurafenib co-treatment 0 µM 1.09 | Mel-DCC-11-R; vemurafenib co-treatment 8 µM 1.05

COc1ccc([C@@H]2CC(=O)c3c(O)cc(O)cc3O2)cc1O [Hesperetin]
inactive: Mel-DCC-11 1.01 | NHEM-hTERT 0.971 | Mel-DCC-11-R; vemurafenib co-treatment 0 µM 0.891 | Mel-DCC-11-R; vemurafenib co-treatment 8 µM 1.05

Cc1c(C(=O)Nc2ccc(N3C[C@@H](C)O[C@@H](C)C3)nc2)cccc1-c1ccc(OC(F)(F)F)cc1 [Sonidegib]
inactive: Mel-DCC-11 1.17 | NHEM-hTERT 1.04 | Mel-DCC-11-R; vemurafenib co-treatment 0 µM 1.03 | Mel-DCC-11-R; vemurafenib co-treatment 8 µM 1.2

CCCCCCCCCCCCCCCCOP(=O)([O-])OCC[N+](C)(C)C [Miltefosine]
inactive: Mel-DCC-11 1.01 | NHEM-hTERT 1.17 | Mel-DCC-11-R; vemurafenib co-treatment 0 µM 0.843 | Mel-DCC-11-R; vemurafenib co-treatment 8 µM 0.936

CC(C)C(=O)Nc1ccc([N+](=O)[O-])c(C(F)(F)F)c1 [Flutamide]
inactive: Mel-DCC-11 1.26 | NHEM-hTERT 1.25 | Mel-DCC-11-R; vemurafenib co-treatment 0 µM 1.1 | Mel-DCC-11-R; vemurafenib co-treatment 8 µM 1.21

O.S=c1nc[nH]c2nc[nH]c12 [6-Mercaptopurine monohydrate]
inactive: Mel-DCC-11 0.736 | NHEM-hTERT 0.937 | Mel-DCC-11-R; vemurafenib co-treatment 8 µM 0.881
active: Mel-DCC-11-R; vemurafenib co-treatment 0 µM 0.725

Oc1cc(O)cc(/C=C/c2ccc(O)c(O)c2)c1 [Piceatannol]
inactive: Mel-DCC-11 0.919 | NHEM-hTERT 1.09 | Mel-DCC-11-R; vemurafenib co-treatment 0 µM 0.982 | Mel-DCC-11-R; vemurafenib co-treatment 8 µM 1
